In PubChem BioAssay AID1508619 (National Center for Advancing Translational Sciences (NCATS), 2020) one finds Potency data, which are given here for 40 compounds.

SMILES strings stand for the structures. Results filed as inconclusive are left out. Where a call stands in place of a potency, no number is given. Calls of active or inactive are those of the source. Calls come from the whole dose curve; as a rule, active = well fitted inhibition curve with a large enough effect; inconclusive = small, poorly fitted or top-dose-only effect; inactive = no such curve, though single readings can be large or run the other way.
Potency is the fitted concentration of half-maximal effect.

The nature of the assay: Counterscreen qHTS for Identification of Calcium Integrin Binding Protein 1 (CIB1) Competitor. Particulars: series mostly up to 114 µM. The source says: Assay Provider: Ulhas P. Naik, PhD
Sidney Kimmel Medical College
Thomas Jefferson University, Philadelphia, PA
Primary function of platelets is to maintain hemostasis. At the site of vascular injury, platelets adhere to adhesive proteins such as collagen and von Willebrand factor. Adherent platelets are activated and generate soluble platelet agonists such as thrombin, ADP and thromboxane A2. Following exposure of circulating platelets to these agonists, results in platelet shape change, granule secretion and activation of platelet integrin alphaIIb-beta3. Ligand binding to activated integrin alphaIIb-beta3 triggers outside-in signaling, leading to platelet aggregation, stabilization of platelet plug, and clot retraction. Upon atherosclerotic plaque rupture also causes platelet plug formation, which underlies a number of cardiovascular diseases such as myocardial infraction and stroke. A number of anti-platelet drugs such as aspirin, clopidogrel, prasugrel, vorapaxar, and eptifibatide are currently available to prevent the thrombotic complications. However, these anti-platelet agents have several limitations including inherent variability in individual responses, developing resistance, and serious bleeding side effects. For these reasons they are not suitable for long-term protection. Based on the experiences with current anti-platelet drugs, it appears that the most useful therapeutic approach is to intersect the secondary responses such as integrin outside-in signaling or recruitment of platelets by TxA2 and secreted ADP. Compounds, which can largely preserve the primary hemostatic function of platelets but inhibit secondary response will be most desired therapeutic agents for treatment of cardiovascular disease.
CIB1 is a calcium integrin binding protein, which specifically interact with the alphaIIb subunit of integrin alphaIIb-beta3. Binding of CIB1 to alphaIIb regulates the outside-in signaling in platelets, which is needed for thrombus stabilization and thrombus growth. […] Therefore, we propose that discovery of a small molecule that can prevent the association of CIB1 and alphaIIb-beta3 will be a potential anti-platelet agent that can block the thrombus formation without undue effect on hemostasis.
To develop fluorescence polarization (FP) assay using fluorescently labeled alphaIIb peptide and CIB1 protein. Using FP assay characterize the binding affinity, competitive inhibition, and acceptable Z factor (0.5 to1) in order to perform the HTS to identify small molecule compound that can prevent CIB1 binding to platelet integrin alphaIIb-beta3. Active compounds were re-acquired and validated using confirmatory and counterscreens (using 100 nM scrambled peptide).
[1] Naik MU, Nigam A, Manrai P, et al. CIB1 deficiency results in impaired thrombosis: the potential role of CIB1 in outside-in signaling through integrin alpha IIb beta 3. J Thromb Haemost. 2009;7(11):1906-1914. doi:10.1111/j.1538-7836.2009.03581.
SEQUENCE No. (1, 2, 3, etc.); […] (e.g., Cells, Incubation, Reagent, etc.); VALUE and DESCRIPTION.
1; Reagent; 3 uL; Protein or buffer (4/3x)
2; Compound; 46 nL; Control inhibitor / compound library
3; Time; 15 min; Room temperature incubation
4; Reagent; 1 uL; Fluorescent labeled peptide (4x)
5; Time; 1000 rpm; Centrifuge
6; Time; 15 min; Room temperature incubation
7; Detection; Ex 480/ Em 540; ViewLux Fluorescence Read
NOTES (numbers refer to sequence above)
1; Protein Mixture: C1B1-GST (final concentrations of 1 uM). Buffer composition: 5 mM HEPES pH 7.4, 125 mM NaCl, 5 mM CaCl2, 0.01% Tween20.
2; Control Inhibitor: unlabeled peptide (final concentration range 17.4 nM to 572 uM). Compound Library final concentration range 18.3 nM to 114 uM.
3; Room temperature incubation.
4; Fluorescent Labeled Peptide: FITC-alphaIIb (final concentration of 100 nM). Sequence of Scrambled peptide: Acetyl-[…]-FITC (purity is 95.37%).
6; Room temperature incubation.
[…]
For `O=C1CCCC2=C1C1(CCCOC1)N=C(Nc1nc3ccccc3o1)N2` (stereo not given), the Potency result is “inactive”. For the compound `O=C(NNC(=O)c1nc2ccccc2[nH]1)OCc1ccccc1`, the Potency result is “inactive”. Turning to `CCOC(=O)c1c(-c2ccc(C)o2)csc1NC(=O)CSc1nnnn1-c1ccccc1`, the Potency result is “inactive”.

On to `CN(C)CCN1C(=O)c2cccc3cc(N)cc(c23)C1=O`, for which the Potency result is “inactive”.

Regarding `C=CCNc1oc(-c2cccc3ccccc23)nc1C#N`, the Potency entry is “inactive”. Turning to `Cc1ccc(OCCn2c(CCNC(=O)c3ccsc3)nc3ccccc32)cc1`, the Potency entry is “inactive”.

As to `N#Cc1ccc(N[S+](=O)([O-])c2ccc(Nc3nc(-c4ccccc4)cs3)cc2)cc1`, the Potency was 44.7 µM (active). The value for `CN1CCCN(C(=O)c2cccc(-c3ccc(C=C4C(=O)Nc5ccc(Cl)cc54)o3)c2)CC1` was 35.5 µM (active); that for `CS(=O)(=O)c1ccc(C(=O)OCC(=O)N2CCC(Cc3ccccc3)CC2)cc1[N+](=O)[O-]` was “inactive”. In the case of `CCc1ccc(C=C2SC(=S)NC2=O)cc1`, the Potency result is “inactive”.

As for `COc1ccc(CC(=O)Nc2ccc(S(=O)(=O)Nc3cc(C)on3)cc2)cc1C`, the Potency result was “inactive”. Regarding `O=C(O)c1ccc(O)c2ncc(-c3n[nH]nc3-c3ccccc3)cc12`, the Potency result was “inactive”. `CC(C)(C)OC(=O)CC(=O)NNC(=O)c1nc2ccccc2[nH]1`: the Potency entry is “inactive”. Turning to `OCCOCCN1CCN(C(c2ccccc2)c2ccc(Cl)cc2)CC1` (stereo not given), the Potency result is “inactive”. As for `O=C(O)c1ccc(O)c2ncc(N3CCC(N4CCOCC4)C3)cc12` (stereo not given), the Potency entry was “inactive”. For `Cc1ccc(S(=O)(=O)Nc2cnccc2C(=O)Nc2nc3ccccc3s2)cc1` the value was “inactive”; for `COc1ccc2nc(S(=O)Cc3ncc(C)c(OC)c3C)[nH]c2c1` (stereo not given), “inactive”; for `CN(C(=O)c1cccs1)c1cccnc1`, 44.7 µM (active). For `O=C(O)c1c(Cl)c(Cl)c(Cl)c(Cl)c1-c1c2cc(I)c(=O)c(I)c-2oc2c(I)c(O)c(I)cc12`, the Potency result was “inactive”. The value for `NC(=O)C1CCN(c2ncc(Br)s2)CC1` was 39.8 µM (active); that for `CN(C)c1cnc2c(O)cccc2c1` was “inactive”; that for `N#Cc1ccc(NS(=O)(=O)c2ccc(NC(=O)Cc3ccc(Cl)c(Cl)c3)cc2)cc1` was “inactive”. As to `O=C(O)c1ccc(-c2ccc3ncnc(NCc4nccs4)c3c2)o1`, the Potency result is “inactive”.

With `Cc1ccc(C)n1-c1cccc(C(=O)O)c1`, the Potency result was “inactive”. For `O=C1CCC2=C1C1(CCCC1)N=C(Nc1nc3ccccc3o1)N2` the value was “inactive”; for `CCCCCCCCOc1ccccc1C(=O)Nc1ccc(C(=O)OCC[N+](C)(CC)CC)cc1`, “inactive”. Turning to `O=C1CCCC2=C1C(c1ccn[nH]1)N=C(Nc1nc3ccccc3o1)N2` (stereo not given), the Potency entry was “inactive”. Turning to `CC1(C)N=C(Nc2nc3ccccc3o2)NC2=C1C(=O)CCC2`, the Potency result was “inactive”. `CC(=O)Nc1sc2c(c1-c1nc3ccccc3s1)CNC2`: the Potency entry is “inactive”. The value for `Oc1c(Cl)cc(Cl)c(Cl)c1Cc1c(O)c(Cl)cc(Cl)c1Cl` was “inactive”; that for `NC[C@H](O)c1ccc(O)c(O)c1` was “inactive”; that for `COc1cc([C@H]2Oc3cc([C@H]4Oc5cc(O)cc(O)c5C(=O)[C@@H]4O)ccc3O[C@@H]2CO)ccc1O` was “inactive”. For the compound `N#Cc1cnc(NS(=O)(=O)c2ccc(NC(=O)Cc3ccc(Cl)c(Cl)c3)cc2)s1`, the Potency entry was “inactive”. For the compound `Cc1cc2nc3ccc(=[N+](C)C)cc-3sc2cc1N`, the Potency is 44.7 µM (active). In the case of `Nc1ccc(O)c([N+](=O)[O-])c1`, the Potency is 63.1 µM (active). With `CN1CCC(N(Cc2cccs2)c2ccccc2)CC1`, the Potency entry is “inactive”.

As for `Cc1cc2c(C(C)C)c(O)c(O)c(C=O)c2c(O)c1-c1c(C)cc2c(C(C)C)c(O)c(O)c(C=O)c2c1O`, the Potency entry was “inactive”. Consider `COc1ccc(NC(=O)c2[nH]c(C)c(C(C)=O)c2C)cc1[S+](=O)([O-])Nc1ccccc1C#N`, for which the Potency result is “inactive”. On to `O=C1c2ccccc2C(=O)c2c1ccc(O)c2O`, for which the Potency was 22.4 µM (active). For `C=Cc1c(C)c2cc3[nH]c(cc4nc(cc5nc(cc1[nH]2)C(C)=C5CCC(=O)O)C(CCC(=O)O)=C4C)c(C)c3C=C`, the Potency is 25.1 µM (active).
